CYP2C19 inhib: inhibitors of human CYP2C19; P33261; CYP2C19 Supersomes, luciferin-H EGE luminescence, 30 min; inhibition, % at 5 µM; 21% of 96,000 active; AID 778;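 active = CYP2C19 inhibition above a set limit at 5 µM in the primary screen, cut at about 50% in these data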;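 note: plate controls were negative control wells for no effect and 2.5 mM tranylcypromine positive control for full effect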
Mac1 fbg enh: increases human CD11b/CD18 adhesion to fibrinogen | P05107+P11215 | K562 CD11b/CD18 adhesion to fibrinogen, ATPlite luminescence | activation, % at 10 µM | 0.07% of 93,000 active | AID 1499;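 active = 10 µM primary screen giving 50% or more activity, confirmed by 40% or more on retest at that dose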
CYP2C9 inhib: blocks human cytochrome P450 2C9. CYP2C9 Supersomes, luciferin-H conversion, luminescence. 20% of 96,000 active. P11712. inhibition, % at 5 µM;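 active = blocking of liver enzyme CYP2C9 beyond about 50% at 5 µM, limit read from the data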
Target sequence (P11712 whole entry, looked up): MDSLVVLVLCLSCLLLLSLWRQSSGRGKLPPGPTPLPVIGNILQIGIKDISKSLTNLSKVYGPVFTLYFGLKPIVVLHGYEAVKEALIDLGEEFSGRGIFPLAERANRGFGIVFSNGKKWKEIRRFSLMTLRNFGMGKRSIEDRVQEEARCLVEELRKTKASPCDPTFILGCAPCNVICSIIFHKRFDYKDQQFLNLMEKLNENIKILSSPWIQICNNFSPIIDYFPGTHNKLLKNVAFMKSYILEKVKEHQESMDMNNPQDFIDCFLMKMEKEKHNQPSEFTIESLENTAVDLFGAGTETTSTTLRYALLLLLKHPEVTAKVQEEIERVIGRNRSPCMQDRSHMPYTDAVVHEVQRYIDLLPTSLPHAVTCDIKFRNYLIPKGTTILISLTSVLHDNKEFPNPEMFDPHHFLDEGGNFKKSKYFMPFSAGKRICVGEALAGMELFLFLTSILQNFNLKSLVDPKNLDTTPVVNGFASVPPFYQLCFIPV
CYP2C19 act: activators of human cytochrome P450 2C19. recombinant CYP2C19, luciferin-H EGE luminescence; hits give high values; 0 = fully inhibited enzyme, 1 = untreated enzyme. activation factor at 5 µM. 96,000 tested, under 10 active;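 active = activation factor of at least 2 at 5 µM in the primary screen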;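 note: 0 = wells with 2.5 mM tranylcypromine and 1 = vehicle-only wells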
CYP2C9 activ: CYP2C9 (human) activation; activation factor at 5 µM; P11712; 1.4% of 96,000 active; recombinant CYP2C9, luciferin-H conversion, luminescence; hits give high values; factor 1 = untreated enzyme, 0 = blocked;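 active = activation factor of 2 or more for CYP2C9 at a 5 µM dose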;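 note: 0 = sulfaphenazole-blocked wells and 1 = vehicle-only wells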
CD11b adhes inh: CD11b/CD18-fibrinogen binding inhibition; 0.54% of 93,000 active; P05107+P11215; inhibition, % at 10 µM; K562 CD11b/CD18 adhesion to fibrinogen, ATPlite luminescence; Mn2+ added to activate the integrin;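 active = primary inhibition of 50% or more at 10 µM, then 40% or more on retest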
Numbers without * were called inactive. Not all results are given here.

Screening CCOC(=O)c1c(C)[nH]c(C(=O)N/N=C/c2cccc(OC)c2)c1C returned Mac1 fbg enh 2 and CD11b adhes inh -17.
`O=C(NN1CCOCC1)c1cc(S(=O)(=O)Nc2cccc(C(F)(F)F)c2)ccc1Cl` gave Mac1 fbg enh 1 and CD11b adhes inh -4.
`Cc1cc(C)n(C(=O)C(C)N2C(=O)c3ccccc3C2=O)n1` (configuration not stated) gave CYP2C19 inhib 50, Mac1 fbg enh 3, CYP2C9 inhib 17, CYP2C19 act 0.5, CYP2C9 activ 0.8 and CD11b adhes inh 1.
Screening Cc1cccc(CCNS(=O)(=O)c2ccc3c(c2)oc(=O)n3C)c1 returned CYP2C19 inhib 89*, CYP2C9 inhib -43, CYP2C19 act 0.1 and CYP2C9 activ 1.4.
CCOC(=O)CCC(=O)N1CCNC(=O)C1 was read as CYP2C19 inhib 16, Mac1 fbg enh 0, CYP2C9 inhib 28, CYP2C19 act 0.8, CYP2C9 activ 0.7 and CD11b adhes inh -8.
CCOC(=O)c1ccc(Nc2ncnc3ccc(C)cc23)cc1 was read as CYP2C19 inhib 19, Mac1 fbg enh -4, CYP2C9 inhib -5, CYP2C19 act 0.8, CYP2C9 activ 1.1 and CD11b adhes inh -1.
Screening CCOC(=O)Cn1c(=S)[nH]c2c(oc3ccc(Cl)cc32)c1=O returned CYP2C19 inhib -2, Mac1 fbg enh 7, CYP2C9 inhib 76*, CYP2C19 act 1, CYP2C9 activ 0.2 and CD11b adhes inh 25.
Screening Cc1cc(C)nc(N/N=C/c2ccccc2OCc2ccc(Cl)cc2)n1 returned Mac1 fbg enh -5 and CD11b adhes inh 8.
CCN(CC)CCNC(=O)c1c(C)oc2cc(Br)c(OC)cc12 was read as CYP2C19 inhib 12, Mac1 fbg enh 0, CYP2C9 inhib 28, CYP2C19 act 0.9, CYP2C9 activ 0.7 and CD11b adhes inh -9.
`O=C(Cn1cnc2ccccc2c1=O)c1c[nH]c2ccccc12` gave CYP2C19 inhib 53*, Mac1 fbg enh -6, CYP2C9 inhib 31, CYP2C19 act 0.5, CYP2C9 activ 0.7 and CD11b adhes inh -9.
Screening CC(C)CC(=O)Nc1ccccc1N1CCN(C(=O)c2ccccc2)CC1 returned CYP2C19 inhib 77*, Mac1 fbg enh -1, CYP2C9 inhib 76*, CYP2C19 act 0.2, CYP2C9 activ 0.2 and CD11b adhes inh 3.
For COc1ccc(-n2nc(C(=O)NCc3ccco3)c3c4ccccc4n(C)c3c2=O)cc1Cl the results were CYP2C19 inhib 0, Mac1 fbg enh -1, CYP2C9 inhib -11, CYP2C19 act 1, CYP2C9 activ 1.1 and CD11b adhes inh 4.
Screening C=CCNC(=O)CSc1ccc(Cl)cc1 returned CYP2C19 inhib 24, Mac1 fbg enh 141, CYP2C9 inhib 2, CYP2C19 act 0.8, CYP2C9 activ 1 and CD11b adhes inh -17.
`CN(C)S(=O)(=O)N1CCN(c2cccc(Cl)c2)CC1` gave CYP2C19 inhib 38, Mac1 fbg enh -1, CYP2C9 inhib 19, CYP2C19 act 0.6, CYP2C9 activ 0.8 and CD11b adhes inh 42.
For O=C(OCC(=O)c1ccc[nH]1)c1ccc(S(=O)(=O)N2CCCCCC2)cc1 the results were CYP2C19 inhib 4, Mac1 fbg enh 3, CYP2C9 inhib 28, CYP2C19 act 1, CYP2C9 activ 0.7 and CD11b adhes inh 4.
Screening CCN(CC)S(=O)(=O)c1cccc(C(=O)Nc2cc(C)cc(C)c2)c1 returned CYP2C19 inhib 41, CYP2C9 inhib 40, CYP2C19 act 0.6 and CYP2C9 activ 0.6.
For CCOC(=O)C1CCCN(C(=O)Nc2cccc(Cl)c2)C1 (configuration not stated) the results were CYP2C19 inhib 60*, Mac1 fbg enh 4, CYP2C9 inhib 40, CYP2C19 act 0.4, CYP2C9 activ 0.6 and CD11b adhes inh 2.

Screening data deposited in PubChem BioAssay by Sanford-Burnham Center for Chemical Genomics.
